Assay outcomes (PubChem)
Mtb UGM inh: Mtb UDP-galactopyranose mutase inhibition. P9WIQ1. purified UGM, fluorescence polarization probe displacement. inhibition, % at 10 µM. 0.06% of 320,000 active; in the data active = inhibition above about 10%, passing the limit was not always enough
FBA Mtb inh: Mtb fructose-bisphosphate aldolase inhibition; P9WQA3; purified M. tuberculosis FBA, fluorescence read-out; inhibition, % at 1 µM; 2.3% of 360,000 active; AID 588726;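 also: 0% = vehicle and 100% = reference inhibitor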
Rv3671c protease: inhibits the M. tuberculosis serine protease Rv3671c | P9WHR9 | inhibition, % at 5.96 µM | 0.048% of 320,000 active | AID 2606; in the data active = inhibition above about 38%;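 also: extracellular domain of Rv3671c used as enzyme; 0% = enzyme with DMSO and 100% = no enzyme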
Target sequence (P9WHR9 whole entry, looked up, the tested form may be a part): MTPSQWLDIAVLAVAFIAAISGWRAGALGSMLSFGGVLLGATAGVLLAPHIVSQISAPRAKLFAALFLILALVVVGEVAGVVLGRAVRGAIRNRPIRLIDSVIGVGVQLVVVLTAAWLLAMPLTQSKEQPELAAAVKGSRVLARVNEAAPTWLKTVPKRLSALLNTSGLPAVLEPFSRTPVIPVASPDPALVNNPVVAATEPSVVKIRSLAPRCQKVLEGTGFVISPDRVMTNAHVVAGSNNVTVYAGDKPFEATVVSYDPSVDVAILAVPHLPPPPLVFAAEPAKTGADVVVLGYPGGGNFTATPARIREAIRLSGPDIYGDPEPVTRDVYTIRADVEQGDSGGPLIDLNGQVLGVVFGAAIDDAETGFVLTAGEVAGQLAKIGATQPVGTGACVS
GDH-TPI counter-1: GDH-TPI coupled enzyme inhibition counter-screen. GDH-TPI coupled enzyme counterscreen, NADH absorbance. inhibition, % at 4.8 µM. 1.2% of 360,000 active. AID 588335; in the data active = inhibition above about 30%;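 also: 0% = DMSO wells and 100% = wells lacking the enzyme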
Mtb FBA inh conf: confirmation of M. tuberculosis fructose-bisphosphate aldolase inhibitors | shares compounds with FBA Mtb inh | purified M. tuberculosis FBA, fluorescence read-out | inhibition, % at 1 µM | 78% of 5,600 active | AID 651616;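 also: 0% = vehicle wells and 100% = reference inhibitor wells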
GDH-TPI counter-2: GDH-TPI inhibition counter-screen for FBA inhibitors | 81% of 5,600 active | inhibition, % at 1 µM | shares compounds with FBA Mtb inh | GDH-TPI coupled enzyme counterscreen, fluorescence; in the data active = inhibition above about 10%
An asterisk follows results filed as active. Only some compounds are listed: those with a hit (about 3.5% of all), similar ones and a draw of the others. Rule as the data show it, unless noted: active = inhibition above about 27%; inactive = the rest.

For CCCN1C(=O)c2ccccc2NC1c1ccc(C)cc1 (configuration not stated) the results were Mtb UGM inh 0, FBA Mtb inh 78*, Rv3671c protease 1, GDH-TPI counter-1 3, Mtb FBA inh conf 5 and GDH-TPI counter-2 -2.
`CCOc1ccc(CCNC(=O)COC(=O)c2c(C)nn(-c3ccccc3)c2C)cc1OCC` gave Mtb UGM inh 2, FBA Mtb inh 2, Rv3671c protease 3 and GDH-TPI counter-1 4.
`COc1ccc(-c2nc(CC(=O)O)cs2)cc1OC` gave Mtb UGM inh 0 and Rv3671c protease -2.
Screening Cc1noc(C)c1C(=O)OCC(=O)/C=C1/N(C)c2ccccc2C1(C)C returned FBA Mtb inh -2 and GDH-TPI counter-1 15.
Screening COc1ccc(CCn2c(=N)c(C(=O)NC3CCCC3)cc3c(=O)n4cccc(C)c4nc32)cc1 returned Mtb UGM inh -5, FBA Mtb inh 3, Rv3671c protease -1 and GDH-TPI counter-1 15.
Screening C[C@H](O)[C@@H]1C(=O)N2CCc3c([nH]c4ccccc34)[C@@H]2C[C@@H]1N(C)C(=O)Nc1cccc2ccccc12 returned FBA Mtb inh 74*, Mtb FBA inh conf 27 and GDH-TPI counter-2 24*.
Screening CCOC(=O)/C=C/[C@H]1CCc2cccc(Cl)c2O1 returned Mtb UGM inh 2, FBA Mtb inh 67*, Rv3671c protease -3, GDH-TPI counter-1 -4, Mtb FBA inh conf 9 and GDH-TPI counter-2 7.
`Cc1nc(SCC(=O)Nc2ccc3[nH]c(=O)[nH]c3c2)nc(C)c1C` gave Mtb UGM inh -1, FBA Mtb inh -1, Rv3671c protease 7 and GDH-TPI counter-1 10.
Screening COc1ccc(/C=C/C=C2\NC(=S)NC2=O)cc1 returned Mtb UGM inh 1, FBA Mtb inh 4, Rv3671c protease 0 and GDH-TPI counter-1 5.
`Cc1cccc(NC(=S)NC(=O)/C=C/c2ccco2)c1` gave Mtb UGM inh 2, FBA Mtb inh 5, Rv3671c protease 5 and GDH-TPI counter-1 6.
`CCOC(=O)C(CC)c1cc2n(c(=O)c1C#N)CCC21OCCO1` (configuration not stated) gave FBA Mtb inh 69*, Mtb FBA inh conf active and GDH-TPI counter-2 active.
For CCOc1cc(S(=O)(=O)NCCc2ccccc2C)c(OCC)cc1-n1cnnn1 the results were Mtb UGM inh -1, FBA Mtb inh 51*, Rv3671c protease -1, GDH-TPI counter-1 7, Mtb FBA inh conf 22 and GDH-TPI counter-2 12*.
`COc1ccc(Cn2c(N)c(S(=O)(=O)c3cccs3)c3nc4ccccc4nc32)cc1` gave Mtb UGM inh 0, FBA Mtb inh 49*, Rv3671c protease -1, GDH-TPI counter-1 13, Mtb FBA inh conf 115* and GDH-TPI counter-2 79*.
`O=C(Oc1cc(=O)oc2ccccc12)c1ccco1` gave Mtb UGM inh -1, FBA Mtb inh -5, Rv3671c protease -3 and GDH-TPI counter-1 9.
Screening Cc1ccnc(NS(=O)(=O)c2ccc(NC(=O)CC(C)c3ccccc3)cc2)n1 (configuration not stated) returned Mtb UGM inh inconclusive, FBA Mtb inh 0, Rv3671c protease 0 and GDH-TPI counter-1 2.
`COC(=O)C1=CN(CC2CCCO2)C=C(C(=O)OC)C1c1ccsc1` (configuration not stated) gave Mtb UGM inh -2, FBA Mtb inh 83*, Rv3671c protease -5, GDH-TPI counter-1 0, Mtb FBA inh conf 4 and GDH-TPI counter-2 -8.
Cc1ccc(C2OC34CCCCCC3C(C#N)(C(=N)O4)C2(C#N)C#N)cc1 (configuration not stated) was read as Mtb UGM inh 2, FBA Mtb inh 70*, Rv3671c protease 7, GDH-TPI counter-1 4, Mtb FBA inh conf 119* and GDH-TPI counter-2 102*.
For COC(=O)C1=CN(Cc2ccc(OC)c(OC)c2)C=C(C(=O)OC)C1c1cccc(O)c1 the results were Mtb UGM inh -3, FBA Mtb inh 111*, Rv3671c protease 4, GDH-TPI counter-1 19, Mtb FBA inh conf 109* and GDH-TPI counter-2 82*.
Screening CC(Oc1ccc2c3c(c(=O)oc2c1)CCC3)C(=O)N[C@@H](Cc1ccccc1)C(=O)O (some centres not stated) returned Mtb UGM inh 0, FBA Mtb inh 23, Rv3671c protease 0 and GDH-TPI counter-1 12.
CCN(CC)C(=O)CSc1nnnn1-c1ccc(F)c(Cl)c1 was read as Mtb UGM inh -2, FBA Mtb inh -3, Rv3671c protease -3 and GDH-TPI counter-1 -5.
`CCOC(=O)c1c(NC(=O)C2COc3ccccc3O2)sc2c1CCN(Cc1ccccc1)C2` (configuration not stated) gave Mtb UGM inh 3, FBA Mtb inh 2, Rv3671c protease -6 and GDH-TPI counter-1 12.
CC(C)(C)c1ccc(-c2nc(C#N)c(NCCCn3ccnc3)o2)cc1 was read as Mtb UGM inh 1, FBA Mtb inh 40*, Rv3671c protease 3, GDH-TPI counter-1 11, Mtb FBA inh conf 108* and GDH-TPI counter-2 103*.
Screening CSc1nc(N)c2c3c(sc2n1)CN(C)CC3 returned Mtb UGM inh 2, FBA Mtb inh 39*, Rv3671c protease -5, GDH-TPI counter-1 21, Mtb FBA inh conf 48* and GDH-TPI counter-2 34*.
For Cc1ccc2nc(-c3ccccc3)cc(C(=O)NCC3CCCO3)c2c1 (configuration not stated) the results were Mtb UGM inh 2, FBA Mtb inh 41*, Rv3671c protease -9, GDH-TPI counter-1 7, Mtb FBA inh conf 81* and GDH-TPI counter-2 86*.
Clc1ccc(-c2nnc3n2-c2ccccc2SC3)cc1 was read as Mtb UGM inh -3, FBA Mtb inh -2, Rv3671c protease 3 and GDH-TPI counter-1 5.
Screening O=C(OCC(=O)c1ccc(Cl)s1)c1ccc(CO)cc1 returned Mtb UGM inh -1, FBA Mtb inh 3, Rv3671c protease 4 and GDH-TPI counter-1 8.
`Cc1cccn2c(=O)c3cc(C(=O)NC4CCCC4)sc3nc12` gave Mtb UGM inh -1, FBA Mtb inh 91*, Rv3671c protease 2, GDH-TPI counter-1 17, Mtb FBA inh conf 66* and GDH-TPI counter-2 51*.
`COc1ccc2oc(=O)c(C(=O)N3CCN(C(=O)c4ccccc4)CC3)cc2c1` gave Mtb UGM inh -1, FBA Mtb inh 27*, Rv3671c protease -4, GDH-TPI counter-1 1, Mtb FBA inh conf 119* and GDH-TPI counter-2 92*.
Screening Cc1ccccc1N(C(=O)c1snc(C(N)=O)c1N)C(C(=O)NC1CCCC1)c1ccco1 (configuration not stated) returned FBA Mtb inh 37*, GDH-TPI counter-1 10, Mtb FBA inh conf 134* and GDH-TPI counter-2 98*.
